VP16 counter – inhibits Gal4-VP16 luciferase reporter, ROR gamma counter-screen; Potency, µM (top dose mostly 53.6 µM), for inactives: top-dose activity, negative = inhibition, most hits filed as inhibitors; 310,000 tested, 3.5% active; Drosophila S2 Gal4-VP16 UAS-luciferase, luminescence, 20 h; AID 2546;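 further: Gal4-VP16 expression switched on by copper sulfate through the metallothionein promoter; nearly all actives have a fitted effect of over 50% in size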
RORg inh – ROR gamma (mouse) transcription inhibition; 310,000 tested, 5.4% active; Potency, µM (top dose mostly 53.6 µM), without a hit: at the highest dose activity change, negative = inhibition, actives largely listed as inhibitors; Drosophila S2 Gal4-RORgamma UAS-luciferase reporter, 20 h; further: nearly all actives have a fitted effect of over 60% in size
Target sequence (P51450 whole entry, looked up, the tested form may be a part): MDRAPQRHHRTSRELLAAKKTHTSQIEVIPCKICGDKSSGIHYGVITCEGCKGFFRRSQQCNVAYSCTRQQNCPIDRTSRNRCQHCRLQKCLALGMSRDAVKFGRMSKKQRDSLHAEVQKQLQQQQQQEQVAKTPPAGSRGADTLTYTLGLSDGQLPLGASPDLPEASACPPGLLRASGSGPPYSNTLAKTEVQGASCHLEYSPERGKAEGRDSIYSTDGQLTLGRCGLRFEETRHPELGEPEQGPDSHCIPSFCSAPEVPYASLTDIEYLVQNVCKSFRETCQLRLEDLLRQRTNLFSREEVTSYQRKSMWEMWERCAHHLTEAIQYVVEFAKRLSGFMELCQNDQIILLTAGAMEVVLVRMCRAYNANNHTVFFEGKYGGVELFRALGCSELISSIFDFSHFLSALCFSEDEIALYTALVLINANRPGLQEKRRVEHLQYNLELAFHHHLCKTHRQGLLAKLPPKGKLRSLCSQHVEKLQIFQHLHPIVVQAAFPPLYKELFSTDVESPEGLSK
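Compounds are pin-transferred onto Drosophila Schneider cells expressing a copper-inducible Gal4–ROR gamma transactivation domain fusion. After 1 hr, copper sulfate is added to 700 uM final; luciferase is read 20 hr later.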
Luc counter – blocks Kinase-Glo luciferase, a counter-screen artifact; Q27757; Kinase-Glo luciferase, ATP luminescence, 8 min; Potency, µM (highest dose often 38.3 µM), for the others: at the highest dose activity change, negative = inhibition, hits mostly inhibitors; 200,000 tested, 0.28% active; AID 1379; further: nearly all actives have a fitted effect of over 60% in size
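Substrate mix (final 50 mM imidazole pH 7.2, 50 mM KCl, 7 mM MgCl2, 10 uM ATP, 0.01% Tween 20, 0.05% BSA) plus pin-tool compound, then Kinase-Glo detection mix; 8 min ambient, luminescence read.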
Numbers without * were called inactive; ? = inconclusive; . = not tested or not shown; [ ] = another dose, or the depositor's remark. Rows were chosen to be rich in hits. Some 6.4% of all compounds tested hit in one or more screens of this group. The call rests on the fitted dose curve; in most records, active means well fitted curve in the direction sought with a large enough effect; inconclusive means small, poorly fitted or top-dose-only effect, or another doubt; inactive means no such curve, though single readings can be large; an effect the other way counts as inactive or inconclusive. On the % scale 0 is the no-effect control and ±100 the full control effect; potency means the concentration at half of the fitted maximal effect.

SMILES	VP16 counter	RORg inh	Luc counter
Cc1nc(NCc2ccccc2)c2nc(-c3ccccc3)n(CCCN(C)C)c2n1	-7%	-19%	-3%
Cc1ccc(C(=O)NCc2nc3ccccc3[nH]2)o1	-20%	-21%	.
O=C1C=C(Nc2ccccc2C(=O)O)c2ccccc2C1=O	2%	-42%	.
Cc1cc(Cl)c2cc3ccccc3cc2n1	4%	4%	.
CS(=O)(=O)c1ccc(C(=O)NCCN2C(=O)S/C(=C\c3cccnc3)C2=O)cc1[N+](=O)[O-]	?	5.6µM*	-3%
Cc1cc2c(N)cccc2nn1	-23%	13µM*	-12%
O=S(=O)(Oc1ccc(Cl)cc1)c1ccccc1	0%	40%	.
CCCOc1ccccc1/C=N/NC(=O)C1CC1	-1%	8.9µM*	.
CCC(Oc1ccccc1)C(=O)Nc1nc2ccccc2[nH]1 (stereo not given)	?	10µM*	-2%
Cc1c(NC(=O)CC2NC(=O)NC2=O)c(=O)n(-c2ccccc2)n1C (stereo not given)	-2%	17%	2%
OCC1OC(c2ccc3c(c2)OCO3)C=CC1Oc1ccc(C2CCCC2)cc1 (stereo not given)	4%[10 µM]	6%[10 µM]	.
O=C1COc2ccc(N3C(=O)C=CC3=O)cc2N1	10µM*	6.3µM*	0%
Cn1c(=O)c2c(ncn2CCOc2cccc(Br)c2)n(C)c1=O	-13%	70%	.
COc1cccc(OCc2cc(/C=N/Nc3ccc(C(=O)O)cc3)ccc2OC)c1	7.9µM*	0.28µM*	.
c1cnc2ccc3ncccc3c2c1	1%	-9%	.
CN(C)c1cc(Nc2ccc(O)cc2)c([N+](=O)[O-])c2nonc12	-2%	2%	.
O=C(c1ccco1)N1CCN(CC(O)COc2ccc(Br)cc2)CC1 (stereo not given)	8%	38%	.
CCOc1cccc(/C=N/NS(=O)(=O)c2ccc(C)c([N+](=O)[O-])c2)c1O	3.2µM*	?	6%
O=C(/C=C/c1cccnc1)/C=C/c1cccnc1	5µM*	5µM*	.
CCC(=O)Nc1nc(N)n(-c2ccccc2)n1	-9%	21%	1%
N#C/C(=C\c1ccc(N2CCOCC2)o1)C(=O)NC1CCCCC1	1%	43%	.
O=C(CC1C(=O)NCCN1C(=O)c1ccc([N+](=O)[O-])cc1)Nc1ccc(F)cc1 (stereo not given)	3%	0%	.
O=c1nccc(N/N=C/c2ccccc2O)[nH]1	7.1µM*	3.5µM*	.
CCOC(=O)c1[nH]cnc1C(=O)NC(C)C	-1%	-32%	6%
CC(C)CNC(=S)Nc1ccc(Oc2ccccc2)cc1	4µM*	3.5µM*	.
SMILES	VP16 counter	RORg inh	Luc counter
C=CCc1ccccc1OCC(=O)N/N=C/c1ccc(OC(C)=O)cc1OC(C)=O	?	7.1µM*	1%
CC(=O)c1ccc(Nc2nc(N3CCOCC3)nc(N3CCOCC3)n2)cc1	20%	?	.
Cc1cccc2sc(NNC(=O)c3ccc(S(=O)(=O)N4CCCC(C)C4)cc3)nc12 (stereo not given)	3.2µM*	3.5µM*	3%
COc1ccc(-c2cnn(-c3ccccc3)c2N)cc1OC	-6%	10%	7%
CCC1CCCCC1	-1%	1%	.
CCCCCC1C(=O)C[C@@H]2CCN3C(=O)CCC[C@H]1[C@H]23 (stereo not given in full)	-1%[96.6 µM]	-2%[96.6 µM]	1%[39.9 µM]
O=S(=O)(c1ccccc1)N1CCC[C@@]2(CCN(C(c3ccccc3)c3ccccc3)C2)C1	3%	-17%	-1%
COCCCC1CCN(C(=O)C2CCC(=O)N(Cc3ccccc3F)C2)CC1 (stereo not given)	-7%	6%	.
O=C(O)c1ccc(NC(=O)c2cccc(S(=O)(=O)Nc3ccc(C(=O)O)cc3)c2)cc1	-21%	-8%	.
Cn1cc(CNCCN2CCCCC2=O)c(-c2cccc(Cl)c2)n1	5%	8%	-1%
CCN(CC)c1ccc(/C=N/N2C(C)CCCC2C)c(O)c1 (stereo not given)	3%	-27%	.
Cc1cc(C)c2nc3sc(C(=O)N4CCOCC4)c(N)c3cc2c1	?	10µM*	.
C[C@H](NC(=O)c1nc[nH]c1C(=O)NC(c1ccccc1)c1ccccc1)C(=O)OC(C)(C)C	4.5µM*	2.5µM*	.
CC1CCCCN1CCCNC(=O)c1ccc2nc(N3CCCCC3)sc2c1 (stereo not given)	1%	3%	.
CN(Cc1ccc(F)cc1)Cc1nc(CCc2ccccc2)no1	-8%	1%	1%
CCC1CCCCN1C(=S)NCc1ccccc1 (stereo not given)	0%	?	.
CCC(=O)N[C@@H]1Cc2ccccc2[C@@H](c2ccccc2)C1	8.9µM*	-38%	-3%
C=CCOC(=O)C1(C(NC(=O)OC)c2ccccc2)C(=O)Cc2ccccc21 (stereo not given)	-3%	-9%	-2%
COc1cccc(CNS(=O)(=O)c2ccc3c(c2)N(C(C)=O)CCO3)c1	-2%	15%	.
CC1=NN(c2ccccc2)C(=O)/C1=C\C=C\c1ccccc1	?	8.9µM*	.
Oc1c(Cl)cc(Cl)cc1/C=N/Nc1ncc(Br)cn1	21%	?	-3%
CC(C)NC(=S)NC(=O)/C=C/c1cccc2ccccc12	4.5µM*	1.4µM*	-8%
CCn1cnc2cc(NCc3ccc(C)cc3)ccc21	?	?	-1%
COc1ccc(CCNc2nc(C)nc3c2oc2ccccc23)cc1OC	-10%	1%	0%
Cc1ccc(NC(=O)c2noc(C(C)C)c2[N+](=O)[O-])cc1	-6%	-10%	-1%
SMILES	VP16 counter	RORg inh	Luc counter
COc1ccc(NC(=O)NC(C)c2ccccc2)cc1 (stereo not given)	3%	11%	.
O=C(O)c1ccc(N=Nc2c(O)ccc3ncccc23)cc1	3.2µM*	1.1µM*	.
O=C1C(Cc2ccccc2)NC(=S)N1c1ccccc1 (stereo not given)	?	11µM*	-1%
COc1ccc(NC(=S)N2CCN(c3ccccc3)CC2)c(OC)c1	-2%	-23%	.
Cc1sc2ncnc(SCC(=O)N(C)C3CCS(=O)(=O)C3)c2c1C (stereo not given)	1%	-13%	0%
C=CCNC(=O)CSc1nc2sc3c(c2c(=O)n1CCCOC)CCC3	2%	1%	.
S=C(Nc1ccc(Cc2ccncc2)cc1)Nc1cccc(Cl)c1	7%	-17%	2%
O=C(/C=C/c1ccco1)NCCc1ccccc1	-4%	-7%	-1%
O=S(=O)(NCc1ccccn1)c1cc(Cl)ccc1Cl	10µM*	8.9µM*	.
CCCCOC(=O)c1ccc(NC(=O)c2cnccn2)cc1	16%	8%	1%
Brc1ccc(OCc2cn3ccccc3n2)cc1	-4%	10µM*	-9%
Cc1ccc(C(=O)Nc2ccc3c(c2)OCCO3)c(C)c1	4.5µM*	3.2µM*	.
CNC(=S)N1N=C(c2ccc(C)cc2)CC1c1cc(OC)ccc1OC (stereo not given)	-22%	13µM*	1%
Cc1cnc(Nc2nc3ccccc3o2)nc1C(=O)Nc1cccc(C(F)(F)F)c1	?	?	0%

Bioassay records as filed in PubChem BioAssay.
